Data on 49 compounds can be found in article PMC11995724, “Antibiotic target discovery by integrated phenotypic and activity-based profiling of electrophilic fragments” (Cell chemical biology, 2025).

Each structure is given as a SMILES string. Among all 3,200 compounds or so, about 110 (3.4%) showed an effect of 50% or more. Only a selection was taken, and strong results are over-represented in it overall.

For this test, the system named is T1, V. cholerae SAD30.
T1 construct: SAD30
Also on record: species or system S. aureus MSSA476 (TSB) or V. cholerae SAD30 (LB); 384-well bacterial growth screen at 25 uM, OD600 relative to DMSO control. As to conditions: relative growth, OD600, LB; 25 µM; inhibitor.
`COc1ccc(C=C(C#N)C(=O)Nc2ccc(Cl)c(Cl)c2)cc1` [8-C03, 2-cyano-N-(3,4-dichlorophenyl)-3-(4-methoxyphenyl)prop-2-enamide]: the “% of control remaining” value came out at 89.395%.
The result for `O=C1C=CC(=O)N1c1ccc(OC(F)(F)F)cc1` [10-J19, 1-[4-(trifluoromethoxy)phenyl]-2,5-dihydro-1H-pyrrole-2,5-dione] reads 30.0799%.
On to `C=CCNC(=O)C(C#N)=Cc1cccc2ccccc12` [9-L10, 2-cyano-3-(naphthalen-1-yl)-N-(prop-2-en-1-yl)prop-2-enamide], for which the “% of control remaining” value was determined as 88.3073%.
For `O=C(CCl)N1N=C(c2cccs2)CC1c1cccc(O)c1` (stereo not shown) [6-L04, 2-chloro-1-[5-(3-hydroxyphenyl)-3-(thiophen-2-yl)-4,5-dihydro-1H-pyrazol-1-yl]ethan-1-one], the “% of control remaining” value turned out to be 102.076%.
As for `Cc1ccc(C(=O)C(C)Cl)cc1C` (stereo not shown) [10-B20, 2-chloro-1-(3,4-dimethylphenyl)propan-1-one], the figure is 99.2792%; as for `O=C(CCl)Cc1c(F)cccc1F` [10-O15, 1-chloro-3-(2,6-difluorophenyl)propan-2-one], 99.7467%; as for `CCn1nc(C)c(CN(C)C(=O)CCl)c1C` [5-A10, 2-chloro-N-[(1-ethyl-3,5-dimethyl-1H-pyrazol-4-yl)methyl]-N-methylacetamide], 104.907%.
The result for `C=CC(=O)NC(=O)NCc1ccccc1` [1-I04, 1-benzyl-3-(prop-2-enoyl)urea] reads 96.861%.
The result for `COc1cccc(NC(=O)C(C#N)=Cc2ccc(O)cc2)c1` [8-O17, 2-cyano-3-(4-hydroxyphenyl)-N-(3-methoxyphenyl)prop-2-enamide] reads 71.584%; that for `Cc1cc(C(=O)CCl)c(C)n1-c1ccccn1` [10-C16, 2-chloro-1-[2,5-dimethyl-1-(pyridin-2-yl)-1H-pyrrol-3-yl]ethan-1-one], 41.1455%.
`COc1ccc(N2C(=O)C=CC2=O)c([N+](=O)[O-])c1` [10-L11, 1-(4-methoxy-2-nitrophenyl)-2,5-dihydro-1H-pyrrole-2,5-dione]: the “% of control remaining” value is listed as 30.3916%.
As for `Cc1cc(C(=O)CCl)c(C)[nH]1` [10-J08, 2-chloro-1-(2,5-dimethyl-1H-pyrrol-3-yl)ethan-1-one], the figure is 99.1233%; as for `C=CC(=O)N(CCO)c1ccc(C(=O)O)cc1` [1-M10, 4-[N-(2-hydroxyethyl)prop-2-enamido]benzoic acid], 88.6398%; as for `C=CC(=O)N1CCC[C@H]1C(=O)Nc1cccc(C)n1` [1-B10, (2S)-N-(6-methylpyridin-2-yl)-1-(prop-2-enoyl)pyrrolidine-2-carboxamide], 90.0393%.
As for `O=C(CCl)Cc1cc(Cl)cc(Cl)c1` [10-I15, 1-chloro-3-(3,5-dichlorophenyl)propan-2-one], the figure is 20.7286%; as for `CC1(C)C(=O)Nc2ccc(C(=O)CCl)cc21` [10-N21, 5-(2-chloroacetyl)-3,3-dimethyl-2,3-dihydro-1H-indol-2-one], 35.0672%.
The result for `CC(Cl)C(=O)NCc1csc2ccccc12` (stereo not drawn) [7-C11, N-[(1-benzothiophen-3-yl)methyl]-2-chloropropanamide] reads 69.5192%; that for `O=C(CCl)NCCCc1ccccc1` [4-N04, 2-chloro-N-(3-phenylpropyl)acetamide], 112.487%; that for `C=CC(=O)N1CCC(C(=O)NCCC2(O)CCCOC2)CC1` (stereo not shown) [2-B04, N-[2-(3-hydroxyoxan-3-yl)ethyl]-1-(prop-2-enoyl)piperidine-4-carboxamide], 101.004%.
In the case of `CN(c1ccccc1)S(=O)(=O)c1cccc(NC(=O)CCl)c1` [4-H04, 2-chloro-N-{3-[methyl(phenyl)sulfamoyl]phenyl}acetamide], the “% of control remaining” value amounted to 111.106%.
For `N#CC(=Cc1cccc(Oc2ccccc2)c1)C(=O)N1CCCC1` [9-F06, 3-(3-phenoxyphenyl)-2-(pyrrolidine-1-carbonyl)prop-2-enenitrile], the “% of control remaining” value is 85.724%.
`COc1ccc(C2=NN(C(=O)CCl)C(c3ccco3)C2)cc1` (stereo not drawn) [4-N19, 2-chloro-1-[5-(furan-2-yl)-3-(4-methoxyphenyl)-4,5-dihydro-1H-pyrazol-1-yl]ethan-1-one]: the “% of control remaining” value is reported as 106.103%.
The result for `CC(=O)N(C)Cc1ccc(C(=O)CCl)cc1` [10-H04, N-{[4-(2-chloroacetyl)phenyl]methyl}-N-methylacetamide] reads 100.682%.
As for `O=C1C=CC(=O)N1CCc1ccccc1` [10-E20, 1-(2-phenylethyl)-2,5-dihydro-1H-pyrrole-2,5-dione], the figure is 27.5862%; as for `C=CC(=O)NCCc1nc(C)cs1` [2-D05, N-[2-(4-methyl-1,3-thiazol-2-yl)ethyl]prop-2-enamide], 94.8278%; as for `O=C(CCl)c1ccc(F)c(F)c1` [10-L13, 2-chloro-1-(3,4-difluorophenyl)ethan-1-one], 4.208%.
As for `N#CC(=Cc1cccc2ccccc12)C(=O)NC1CC1` [9-O03, 2-cyano-N-cyclopropyl-3-(naphthalen-1-yl)prop-2-enamide], the figure is 97.2808%; as for `CCc1ccc(NC(=O)C(C)Cl)cc1` (stereo not drawn) [4-L15, 2-chloro-N-(4-ethylphenyl)propanamide], 96.9592%.
On to `CCOC=C(C#N)C(=O)N1CCN(S(=O)(=O)c2cc[nH]n2)CC1` [9-D06, 3-ethoxy-2-[4-(1H-pyrazole-3-sulfonyl)piperazine-1-carbonyl]prop-2-enenitrile], for which the “% of control remaining” value amounted to 86.1319%.
As for `CC(C)(C)c1ccc(CC(=O)CCl)cc1` [10-G19, 1-(4-tert-butylphenyl)-3-chloropropan-2-one], the figure is 116.579%.
As for `O=C(CCl)NCc1ccc(OC(F)(F)F)cc1` [6-G08, 2-chloro-N-{[4-(trifluoromethoxy)phenyl]methyl}acetamide], the figure is 91.3072%.
The result for `N#CC(=Cc1cccc(Cl)c1Cl)C(=O)NCCc1ccccc1` [8-J06, 2-cyano-3-(2,3-dichlorophenyl)-N-(2-phenylethyl)prop-2-enamide] reads 78.9259%; that for `CC(Cl)C(=O)N1CCN(Cc2ccc3ccccc3n2)CC1` (stereo not shown) [7-A15, 2-chloro-1-{4-[(quinolin-2-yl)methyl]piperazin-1-yl}propan-1-one], 80.0925%.
In the case of `COc1cc([N+](=O)[O-])ccc1NC(=O)CCl` [4-O07, 2-chloro-N-(2-methoxy-4-nitrophenyl)acetamide], the “% of control remaining” value was 100.582%.
For `CC(Cl)C(=O)N(C)Cc1ccccc1` (stereo not shown) [6-I13, N-benzyl-2-chloro-N-methylpropanamide], the “% of control remaining” value came out at 78.87%.
The result for `C=CC(=O)Nc1c(OC)nc(Cl)nc1OC` [1-B14, N-(2-chloro-4,6-dimethoxypyrimidin-5-yl)prop-2-enamide] reads 48.0864%; that for `COc1ccccc1N1C(=O)C=CC1=O` [10-O10, 1-(2-methoxyphenyl)-2,5-dihydro-1H-pyrrole-2,5-dione], 26.0277%; that for `COc1ccc(-n2c(C)c(C)c(C#N)c2NC(=O)CCl)cc1` [4-F20, 2-chloro-N-[3-cyano-1-(4-methoxyphenyl)-4,5-dimethyl-1H-pyrrol-2-yl]acetamide], 105.413%.
On to `COc1ccc(Cc2cnc(NC(=O)CCl)s2)cc1` [4-F17, 2-chloro-N-{5-[(4-methoxyphenyl)methyl]-1,3-thiazol-2-yl}acetamide], for which the “% of control remaining” value is on record as 111.451%.
As for `Cc1c(Cl)cccc1NC(=O)C(C)Cl` (stereo not drawn) [6-I10, 2-chloro-N-(3-chloro-2-methylphenyl)propanamide], the figure is 83.2686%; as for `c1nc(N2CCSSCC2)c2c3c(sc2n1)CCCC3` [10-M22, 3-(1,2,5-dithiazepan-5-yl)-8-thia-4,6-diazatricyclo[7.4.0.0,2,7]trideca-1(9),2,4,6-tetraene], 79.3298%.
The result for `O=C(CCl)N1CC(S(=O)(=O)Nc2ccccc2)C1` [5-G10, 1-(2-chloroacetyl)-N-phenylazetidine-3-sulfonamide] reads 71.283%; that for `O=C(CCl)Cc1ccc(C(F)(F)F)cc1` [10-C19, 1-chloro-3-[4-(trifluoromethyl)phenyl]propan-2-one], 79.6415%; that for `C=CC(=O)N1CCC(F)CC1` [1-D14, 1-(4-fluoropiperidin-1-yl)prop-2-en-1-one], 79.2444%.
The result for `COc1ccc(C2CCCN2C(=O)CCl)c(OC)c1` (stereo not drawn) [4-P22, 2-chloro-1-[2-(2,4-dimethoxyphenyl)pyrrolidin-1-yl]ethan-1-one] reads 115.247%.
For the compound `C=CC(=O)N(Cc1ccc(Cl)cc1Cl)CC1CCC(O)C1` (stereo not drawn) [1-B04, N-[(2,4-dichlorophenyl)methyl]-N-[(3-hydroxycyclopentyl)methyl]prop-2-enamide], the “% of control remaining” value was 107.949%.
As for `C=CC(=O)Nc1ccc(C(N)=O)nc1OC` [1-E18, 6-methoxy-5-(prop-2-enamido)pyridine-2-carboxamide], the figure is 89.6861%; as for `O=C(CCl)c1c[nH]c2ccc(F)cc12` [10-O11, 2-chloro-1-(5-fluoro-1H-indol-3-yl)ethan-1-one], 23.3781%.
As for `Cc1cc(C(=O)CCl)c(C)n1-c1ccon1` [10-F06, 2-chloro-1-[2,5-dimethyl-1-(1,2-oxazol-3-yl)-1H-pyrrol-3-yl]ethan-1-one], the figure is 37.8726%.
